Only some compounds are listed: those with a hit (about 8.2% of all), similar ones and a draw of the others.
KB-3-1 cytotox: kills parental KB-3-1 adenocarcinoma cells | 400,000 tested, 1.4% active | Potency, µM (titrated, usually from 46.1 µM), most hits filed as cytotoxic | KB-3-1 viability, CellTiter-Glo ATP luminescence, 72 h; note: % is set by controls: 0 for no effect and ±100 for the full control effect; nearly all actives have a fitted effect of over 60% in size
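KB-3-1 parental drug-naive adenocarcinoma cells in DMEM/10% FBS, incubated 72 h at 37 C with pin-transferred compounds across a concentration series. Viability by CellTiter-Glo luminescence; concentration-response curves fitted after normalization.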
MCF10A rereplic: DNA re-replication induction in MCF 10a cells; Potency, µM (doses to about 46.1 µM), without a hit: top-dose activity, positive = re-replication, hits mostly activators; MCF 10A DNA re-replication, Hoechst nuclear intensity, 48 h; AID 624296; 350,000 tested, 2.9% active; note: % of control where 0% means no effect; nearly all actives have a fitted effect of over 50% in size
SW480 rerep: DNA re-replication induction in SW480 cells; Potency, µM (top dose mostly 46.1 µM), without a hit: at the top dose re-replication activation, hits mostly activators; SW480 DNA re-replication, Hoechst DNA content imaging, 48 h; AID 624297; 340,000 tested, 1.8% active; note: % of control where 0% means no effect; nearly all actives have a fitted effect of over 55% in size
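SW480 cells exposed to compounds for 48 hr at 37 C, 5% CO2, then Hoechst-stained 40 min. Nuclear DNA content imaged by fluorescence scanning (405 nm excitation, 500-530 nm emission); re-replication scored as increased high-intensity nuclei.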
ELG1 repair inh: ELG1-dependent DNA repair inhibition; HEK293T ELG1-luciferase reporter, luminescence, 16 h; DNA damage induced by 5-fluorouridine; Potency, µM (series often up to 46.1 µM), for inactives: at the highest dose activity change, negative = inhibition, most hits filed as inhibitors; 330,000 tested, 2.3% active; AID 504467; note: % is set by controls: 0 for no effect and ±100 for the full control effect; nearly all actives have a fitted effect of over 55% in size
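Step one: seed 2,000 cells per well. Step two: pin-transfer compound or DMSO alongside 5-fluorouridine. Step three: incubate 16 hr, 37 °C, 5% CO2. Step four: add ONE-Glo, wait 30 min, read luminescence.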
KB-V1 MDR tox: kills drug-selected multidrug resistant KB-V1 cells. Potency, µM (highest dose often 46.1 µM), usual class: cytotoxic. 400,000 tested, 3.4% active. KB-V1 MDR cells viability, CellTiter-Glo, 72 h. AID 1347076; note: % is set by controls: 0 for no effect and ±100 for the full control effect; nearly all actives have a fitted effect of over 60% in size
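Cells of the MDR subline KB-V1 are plated, dosed with compound at multiple concentrations, and incubated 72 h at 37 degrees C; CellTiter-Glo is then added and luminescence read after 10 min.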
An asterisk follows results filed as active; i = inactive; ? = inconclusive; . = not tested or not shown. Calls come from the whole dose curve; as a rule, active = well fitted curve in the direction sought with a large enough effect; inconclusive = small, poorly fitted or top-dose-only effect, or another doubt; inactive = no such curve, though single readings can be large; an effect the other way counts as inactive or inconclusive. Potency is the fitted concentration of half-maximal effect.

SMILES | KB-3-1 cytotox | MCF10A rereplic | SW480 rerep | ELG1 repair inh | KB-V1 MDR tox
CC(=O)c1cc2c(cc1N/C(=N/S(=O)(=O)c1ccc(C)cc1)c1ccc(F)cc1)OCO2 | i | . | . | . | i
COc1ccc(-c2cc3nc(NCc4ccc(C)cc4C)n(C)c(=O)c3s2)cc1OC | 15µM* | . | . | . | 2.6µM*
Cc1cccc(Cn2c(=O)n3nc(-c4ccccc4)nc3c3ccccc32)c1 | i | . | . | . | ?
CCOC(=O)C1=C(C)NC(c2cccs2)C(=O)N1 (stereo unspecified) | i | 13% | ? | -9% | i
Cc1ccc(N(CC(=O)Nc2ccc(S(=O)(=O)N3CCOCC3)cc2)S(C)(=O)=O)cc1C | i | 2% | 3% | -11% | 23µM*
O=C(CCc1ccccc1)NC(=S)Nc1ccc(S(=O)(=O)N2CCOCC2)cc1 | ? | ? | 64% | ? | 4.6µM*
CC(C)OC(=O)c1c(NC(=O)c2ccco2)sc2c1CCCCC2 | i | 16µM* | -6% | 6% | i
Cn1cccc1/C=C1/SC(=S)N(CC(=O)O)C1=O | ? | -14% | 2% | 3% | i
NC(=O)C1CC2(NC(=O)NC2=O)c2cc(F)ccc2O1 (stereo unspecified) | . | 2% | 4% | . | .
CC(C(=O)c1ccccc1)[n+]1ccc(Cl)c2ccc(Cl)cc21 (stereo unspecified) | i | . | . | . | i
O=C(CSc1nc(-c2ccc(F)cc2)[nH]c1-c1ccccc1)NCC1CCCO1 (stereo unspecified) | i | . | . | . | i
CCOC(=O)N/N=C/c1cn(Cc2ccc(Cl)cc2)c2ccccc12 | ? | 5% | 3% | 28% | ?
COc1ccc(C2C(C#N)=C(N)OC3=C2C(=O)CC(C)(C)C3)cc1OC (stereo unspecified) | i | -17% | -5% | -18% | i
Cc1ccc(Nc2nc(N)c([N+](=O)[O-])c(N3CCC(C)CC3)n2)cc1C | ? | 0% | ? | ? | 23µM*
O=C(NC1CCCCC1)c1ccc2ccccc2c1 | i | . | . | . | i
CCOc1ccccc1NS(=O)(=O)c1ccc(-c2cnc(C3CC3)o2)cc1 | 0.29µM* | ? | ? | -27% | ?
CC(C)CC1Nc2ncnc(N3CCN(c4ccccc4)CC3)c2N(Cc2ccccc2)C1=O (stereo unspecified) | i | -1% | ? | ? | i
C/C(=N\NC(=O)C1COc2ccccc2O1)c1ccccn1 (stereo unspecified) | ? | 18µM* | 14% | ? | ?
CCOC(=O)C1=CN(Cc2ccc(OC)cc2)C=C(C(=O)OCC)C1c1cccs1 | i | 18µM* | ? | ? | ?
O=S(=O)(Nc1cccc(C(F)(F)F)c1)c1ccc(NS(=O)(=O)c2ccc3c(c2)OCCO3)cc1 | i | . | . | . | i
CC1(C)Cc2nc3oc4c(N(CCO)Cc5ccccc5)ncnc4c3cc2CO1 | i | 19% | -8% | 18µM* | 15µM*
O=C(/C=C/c1ccco1)N1CCN(S(=O)(=O)c2cccc([N+](=O)[O-])c2)CC1 | i | 2% | -2% | -13% | 23µM*
CCn1nc(NS(=O)(=O)c2ccccc2)c2cc3cc(C)ccc3nc21 | i | -13% | -16% | ? | i
O=C(CN1c2cccc3cccc(c23)S1(=O)=O)Nc1ccc(F)c(F)c1F | i | ? | 11% | 23µM* | i
COc1ccccc1CNC(=O)C(=O)NCC1OCCN1S(=O)(=O)c1ccc(Br)cc1 (stereo unspecified) | i | 0% | 23µM* | ? | ?
COc1ccc(Nc2nc3ccccc3nc2NS(=O)(=O)c2cccs2)cc1 | i | ? | -9% | -11% | i
CCCCn1c(O)c2n(c1=O)Cc1ccccc1N=C2c1ccccc1 | i | . | . | . | i
Cc1ccc(N(Cc2ccccc2)C(=O)c2cc(S(=O)(=O)N3CCOCC3)ccc2Cl)cc1 | ? | ? | -19% | -8% | ?
N/C(=N\OC(=O)COc1ccccc1)c1ccccn1 | i | 4% | 18µM* | ? | i
Cc1nc2c3cc(F)ccc3n(Cc3ccccc3)c2s1 | 16µM* | 19% | ? | ? | ?

Source: PubChem (National Center for Advancing Translational Sciences (NCATS))
